Among all 5,500 compounds or so, about 2,000 (36%) were called active. Roughly 18% stayed inconclusive and do not appear here. Rule as the data show it: active = normalized growth mostly below about 0.91 (no sharp cut-off); inconclusive = no clear call, values can overlap the other calls; inactive = mostly above about 0.92. The list shows a part of the results.
Experiment: chemical genetic growth profiling, strain panel (AID 1159580);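 also: tested at 20 µM; growth read once vehicle control cultures reached saturation at 30 °C; 1 = growth at the plate median or of vehicle wells; lower values mean less growth of the strain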
Settings: growth OD

Measured: normalized growth

CCCCCC(=O)O[C@]1(C(C)=O)CCC2C3CCC4=CC(=O)CC[C@]4(C)C3CC[C@@]21C (some centres undefined)
inactive: S. cerevisiae deletion strains, locus YJR066W, strain TOR1, active compounds read low 0.939 | S. cerevisiae deletion strains, locus YKL009W, strain mrt4, active compounds read low 1.01 | S. cerevisiae deletion strains, locus YKL068W, active compounds read low 1 | S. cerevisiae deletion strains, locus YKL085W, strain MDH1 (second series), active compounds read low 1.01 | S. cerevisiae deletion strains, locus YKL085W, strain MDH1, active compounds read low 1.01 | S. cerevisiae deletion strains, locus YKL160W, strain elf1, active compounds read low 0.998 | S. cerevisiae deletion strains, locus YKL190W, strain CNB1, active compounds read low 1.01 | S. cerevisiae deletion strains, locus YKR001C, strain vps1, active compounds read low 1.01 | S. cerevisiae deletion strains, locus YKR026C, strain gcn3, active compounds read low 1 | S. cerevisiae deletion strains, locus YKR091W, strain srl3, active compounds read low 0.99 | S. cerevisiae deletion strains, locus YLL001W, strain dnm1, active compounds read low 1 | S. cerevisiae deletion strains, locus YLL026W, active compounds read low 1.01 | S. cerevisiae deletion strains, locus YLL041C, strain sdh2, active compounds read low 0.99 | S. cerevisiae deletion strains, locus YLR027C, strain aat2, active compounds read low 1 | S. cerevisiae deletion strains, locus YLR039C, strain RIC1, active compounds read low 1.02 | S. cerevisiae deletion strains, locus YLR058C, strain SHM2, active compounds read low 1.02 | S. cerevisiae deletion strains, locus YLR102C, strain apc9, active compounds read low 1.01 | S. cerevisiae deletion strains, locus YLR113W, strain HOG1, active compounds read low 0.988 | S. cerevisiae deletion strains, locus YLR221C, strain rsa3, active compounds read low 0.999 | S. cerevisiae deletion strains, locus YLR258W, strain gsy2, active compounds read low 1 | S. cerevisiae deletion strains, locus YLR262C, strain YPT6 (second series), active compounds read low 1.02 | S. cerevisiae deletion strains, locus YLR262C, strain YPT6, active compounds read low 1.09 | S. cerevisiae deletion strains, locus YLR268W, strain sec22, active compounds read low 1.02 | S. cerevisiae deletion strains, locus YLR320W, strain mms22, active compounds read low 1.01 | S. cerevisiae deletion strains, locus YLR330W, strain CHS5, active compounds read low 1.01 | S. cerevisiae deletion strains, locus YLR342W, strain FKS1 (second series), active compounds read low 0.997 | S. cerevisiae deletion strains, locus YLR342W, strain FKS1, active compounds read low 0.996 | S. cerevisiae deletion strains, locus YLR357W, strain rsc2, active compounds read low 1.01 | S. cerevisiae deletion strains, locus YLR370C, strain arc18, active compounds read low 0.998 | S. cerevisiae deletion strains, locus YLR371W, strain rom2, active compounds read low 1.01 | S. cerevisiae deletion strains, locus YLR384C, strain iki3, active compounds read low 0.996 | S. cerevisiae deletion strains, locus YLR418C, strain cdc73, active compounds read low 1.01 | S. cerevisiae deletion strains, locus YML016C, strain PPZ1, active compounds read low 1 | S. cerevisiae deletion strains, locus YML032C, strain rad52, active compounds read low 1.01 | S. cerevisiae deletion strains, locus YML120C, strain ndi1, active compounds read low 1 | S. cerevisiae deletion strains, locus YML124C, strain tub3, active compounds read low 1 | S. cerevisiae deletion strains, locus YMR058W, strain fet3, active compounds read low 1.01 | S. cerevisiae deletion strains, locus YMR078C, strain ctf18, active compounds read low 1.01 | S. cerevisiae deletion strains, locus YMR125W, strain sto1, active compounds read low 1.01 | S. cerevisiae deletion strains, locus YMR129W, active compounds read low 1 | S. cerevisiae deletion strains, locus YMR205C, strain PFK2, active compounds read low 0.973 | S. cerevisiae deletion strains, locus YMR223W, strain ubp8, active compounds read low 1.01 | S. cerevisiae deletion strains, locus YMR231W, strain pep5, active compounds read low 1 | S. cerevisiae deletion strains, locus YMR307W, strain GAS1, active compounds read low 1.1 | S. cerevisiae deletion strains, locus YNL067W, strain RPL9B, active compounds read low 0.998 | S. cerevisiae deletion strains, locus YNL071W, strain lat1, active compounds read low 1 | S. cerevisiae deletion strains, locus YNL128W, strain TEP1, active compounds read low 1.02 | S. cerevisiae deletion strains, locus YNL183C, strain NPR1, active compounds read low 0.965 | S. cerevisiae deletion strains, locus YNL209W, strain ssb2, active compounds read low 1 | S. cerevisiae deletion strains, locus YNL233W, strain BNI4, active compounds read low 1.03 | S. cerevisiae deletion strains, locus YNL248C, strain rpa49, active compounds read low 1 | S. cerevisiae deletion strains, locus YNL250W, strain rad50, active compounds read low 1.01 | S. cerevisiae deletion strains, locus YNL271C, strain bni1, active compounds read low 1.02 | S. cerevisiae deletion strains, locus YNL298W, strain CLA4, active compounds read low 1.02 | S. cerevisiae deletion strains, locus YNL307C, strain MCK1, active compounds read low 1.01 | S. cerevisiae deletion strains, locus YNL322C, strain KRE1 (second series), active compounds read low 0.999 | S. cerevisiae deletion strains, locus YNL322C, strain KRE1, active compounds read low 1.01 | S. cerevisiae deletion strains, locus YNR049C, strain mso1, active compounds read low 1 | S. cerevisiae deletion strains, locus YNR052C, strain pop2, active compounds read low 1.02 | S. cerevisiae deletion strains, locus YOL012C, strain htz1 1.02 | S. cerevisiae deletion strains, locus YOL147C, strain pex11, active compounds read low 1 | S. cerevisiae deletion strains, locus YOR001W, strain rrp6, active compounds read low 1.01 | S. cerevisiae deletion strains, locus YOR061W, strain CKA2, active compounds read low 1 | S. cerevisiae deletion strains, locus YOR069W, strain VPS5, active compounds read low 1.01 | S. cerevisiae deletion strains, locus YOR070C, strain gyp1, active compounds read low 1 | S. cerevisiae deletion strains, locus YOR080W, strain dia2, active compounds read low 1 | S. cerevisiae deletion strains, locus YOR083W, strain WHI5, active compounds read low 0.997 | S. cerevisiae deletion strains, locus YOR106W, strain vam3, active compounds read low 1.01 | S. cerevisiae deletion strains, locus YOR136W, strain idh2, active compounds read low 1.02 | S. cerevisiae deletion strains, locus YOR144C, strain elg1, active compounds read low 1.01 | S. cerevisiae deletion strains, locus YOR184W, strain ser1, active compounds read low 0.969 | S. cerevisiae deletion strains, locus YOR231W, strain MKK1, active compounds read low 0.976 | S. cerevisiae deletion strains, locus YOR265W, strain rbl2, active compounds read low 0.998 | S. cerevisiae deletion strains, locus YOR270C, strain vph1, active compounds read low 1.04 | S. cerevisiae deletion strains, locus YOR290C, strain snf2, active compounds read low 0.959 | S. cerevisiae deletion strains, locus YOR316C, strain cot1, active compounds read low 1.01 | S. cerevisiae deletion strains, locus YPL051W, strain arl3, active compounds read low 1.01 | S. cerevisiae deletion strains, locus YPL055C, strain LGE1, active compounds read low 1.01 | S. cerevisiae deletion strains, locus YPL078C, strain atp4, active compounds read low 1.01 | S. cerevisiae deletion strains, locus YPL106C, strain sse1, active compounds read low 0.986 | S. cerevisiae deletion strains, locus YPL240C, strain hsp82, active compounds read low 0.991 | S. cerevisiae deletion strains, locus YPL241C, strain CIN2, active compounds read low 1 | S. cerevisiae deletion strains, locus YPL256C, strain CLN2, active compounds read low 0.958 | S. cerevisiae deletion strains, locus YPR119W, strain clb2, active compounds read low 1.01 | S. cerevisiae deletion strains, locus YPR141C, strain kar3, active compounds read low 1.01 | S. cerevisiae deletion strains, locus YPR163C, strain tif3, active compounds read low 1.01 | S. cerevisiae deletion strains, locus YPR167C, strain met16, active compounds read low 1.01 | S. cerevisiae deletion strains, strain wtn01, active compounds read low 1.01 | S. cerevisiae strains, strain wild type, active compounds read low 1.01

Reference: PubChem BioAssay AID1159580 (chemical genetic matrix, 2015)
